# HP1b chromo inh – blocks HP1-beta chromodomain binding to methylated histone tails; AID 540317; 390,000 compounds, 0.56% hits; P83916; AlphaScreen HP1-beta / biotin-H3K9me3 peptide binding; Potency, µM (series often up to 114 µM), inactives show top-dose activity change, negative = inhibition, usual class: inhibitors; note: nearly all actives have a fitted effect of over 70% in size
#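 AlphaScreen: HP1-beta (50 nM) preformed 30 min with biotin-H3(1-18)K9me3 peptide (50 nM) in PBS pH 7.4, 0.01% Tween-20. Compound added for 30 min at RT, then streptavidin donor/nickel chelate acceptor beads (10 ug/mL) for 30 min.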
# 12-LOX inh – ALOX12 (human) lipoxygenase inhibition; purified 12hLO, xylenol orange hydroperoxide absorbance; Potency, µM (highest dose often 108 µM), for inactives: top-dose activity change, negative = inhibition, most hits filed as inhibitors; 580,000 compounds, 1.1% hits; AID 1671190; note: % is set by controls: 0 for no effect and ±100 for the full control effect
#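 Hydroperoxide product was detected by ferrous iron/xylenol orange as the 573 to 405 nm absorbance ratio. Arachidonic acid at 40 uM (final) was turned over for 30 min at room temperature by 150 nM human 12hLO, pH 7.0 Hepes buffer, after 15 min compound preincubation.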
# Sfp inh – inhibitors of Bacillus subtilis Sfp phosphopantetheinyl transferase; Q9F4F7; Biochemical Sfp PPTase activity, qHTS; Potency, µM, without a hit: largest response in the series, negative = inhibition, most hits filed as inhibitors; 310,000 compounds, 3.5% hits;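 note: the enzyme is Sfp with the accession as filed and its product quenches rhodamine fluorescence; 0% = enzyme reaction without inhibitor and -100% = no enzyme wells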
#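 Step 1, compound plus 15 nM Sfp-PPTase, 15 min, room temperature. Step 2, add rhodamine-CoA (5 uM) and BHQ-2-YbbR (12.5 uM). Step 3, read 525/598 nm fluorescence at 0 and 30 min.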
# BAZ2B inh – inhibitors of human BAZ2B bromodomain; Q9UIF8; AlphaScreen BAZ2B-H3K14Ac peptide displacement; Potency, µM (titrated, usually from 114 µM), inactives show at the top dose activity change, negative = inhibition, usual class: inhibitors; 360,000 compounds, 4.4% hits; AID 504333; note: % is set by controls: 0 for no effect and ±100 for the full control effect; nearly all actives have a fitted effect of over 60% in size
#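 AlphaScreen luminescence quantifies BAZ2B engagement of H3K14Ac peptide; the protein and biotinylated peptide are both at 50 nM final, buffer PBS pH 7.4 with 0.01% Tween-20, all steps at room temperature.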
# JMJD2A Tudor – blocks the human JMJD2A Tudor domain. AID 504339. Potency, µM (series often up to 114 µM), inactives show at the top dose activity change, negative = inhibition, actives largely listed as inhibitors. AlphaScreen JMJD2A-Tudor / H3K4me3 peptide binding. 390,000 compounds, 4.4% hits. O75164; note: % is set by controls: 0 for no effect and ±100 for the full control effect; nearly all actives have a fitted effect of over 50% in size
# G9a block – blocks human histone lysine methyltransferase G9a. 350,000 compounds, 8.8% hits. Potency, µM (doses to about 102 µM), for inactives: at the top dose activity, negative = inhibition, most hits filed as inhibitors. G9a H3K9 monomethylation, AlphaScreen, 2 h. AID 504332; note: % is set by controls: 0 for no effect and ±100 for the full control effect; nearly all actives have a fitted effect of over 75% in size
#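 G9a (20 nM) was preincubated 15 min with compound, then reacted 2 h at room temperature with 500 nM biotin-H3K9 peptide and 20 µM SAM. Monomethyl-H3K9 detected by AlphaScreen using anti-H3K9me1 antibody.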
# * = called active by the depositor; ? = inconclusive; · = no result shown; [ ] = dose if it differs, or a comment. Hits are enriched below; roughly 8.7% of the tested compounds scored in any of these assays. Calls come from the whole dose curve; as a rule, active = well fitted curve in the direction sought with a large enough effect; inconclusive = small, poorly fitted or top-dose-only effect, or another doubt; inactive = no such curve, though single readings can be large; an effect the other way counts as inactive or inconclusive. Potency is the fitted concentration of half-maximal effect.
SMILES,HP1b chromo inh,12-LOX inh,Sfp inh,BAZ2B inh,JMJD2A Tudor,G9a block
CCC1Nc2ncnc(N3CCN(c4ccccc4)CC3)c2N(Cc2ccccc2)C1=O (centres undefined),24%,1%,·,·,-27%,·
CSc1nc(-c2ccco2)nn1S(=O)(=O)c1ccccc1,·,·,?,?,·,20µM*
O=C(CSc1nc(=O)n(Cc2ccccn2)c2c1CCC2)NC1CCCC1,·,-4%,·,·,·,·
COc1cc(/C=C/CN2CCN(CCC(C)C)C(CCO)C2)ccc1O (centres undefined),21%,-2%,-1%,-21%,-25%,71µM*
CCCCn1c(SCc2ccccc2Cl)nc2c1c(=O)[nH]c(=O)n2C,·,-17%,·,·,·,·
N#C/C(=C/c1ccc(N2CCOCC2)o1)c1nc2ccccc2[nH]1,-19%,?,20µM*,?,?,8.9µM*
O=C(Nc1ccc(OCc2ccccc2)cc1)c1ccc2ccccc2c1,·,-57%,·,·,·,·
CC1CN(S(=O)(=O)c2cccc(C(=O)OCC(=O)Nc3ccc4c(c3)OCO4)c2)CC(C)O1 (centres undefined),-9%,0%,5%,-32%,-22%,50µM*
CN(Cc1nccs1)c1ncnc2ccc(-c3ccc4c(c3)OCO4)cc12,·,·,·,·,79µM*,·
COC(=O)CSC1=C(C#N)C(=O)NC(c2ccccc2)S1 (centres undefined),46%,?,32µM*,50µM*,?,?
COc1ccc(-c2cc(N3CCC(NC(=O)Cc4c(F)cccc4Cl)CC3)n[nH]2)cc1,·,24%,·,·,·,·
O=C(NC(=S)Nc1ccccn1)c1ccc(-c2ccccc2)cc1,24%,32µM*,3%,-17%,-15%,45%
Cc1cc(C)nc(NS(=O)(=O)c2ccc(N=Cc3c(C)[nH]n(-c4ccccc4)c3=O)cc2)n1,-5%,4%,8%,-7%,79µM*,5%[59 µM]
O=C(Nc1ccccc1)c1nn(C2CCS(=O)(=O)C2)c2c1CCCC2 (centres undefined),·,9%,·,·,·,·
Cc1ccc(CNc2oc(-c3ccccc3C)nc2C#N)cc1,·,-28%,·,·,·,·
O=C(O)CN(CC(=O)O)CC(=O)O,46%,?,·,·,32µM*,·
CCN(C)C(=O)C(C)N1CCc2onc(-c3ccc(-c4ccccc4)cc3)c2C1 (centres undefined),·,-28%,·,·,·,·
O=C(NCc1ccco1)c1ccc(S(=O)(=O)N2CCOCC2)cc1,?,0%,20µM*,79µM*,?,13µM*
O=C(/C=C\Nc1cccc(F)c1)c1cccs1,85%,1%,-7%,16%,-1%[11.4 µM],-7%[59 µM]
CCOC(=O)/C=C/c1cc(F)ccc1O,·,0%,·,·,·,·
Cc1[nH]n(-c2ccc([N+](=O)[O-])cc2)c(=O)c1C=NCCc1c(C)[nH]c2ccccc12,24%,-19%,79µM*,-3%,-23%,-10%
Cc1ccc(NC(=O)C(=O)NCC2CCCO2)cc1C (centres undefined),80%,7%,-4%,-4%,-7%[11.4 µM],·
Cc1ccc(NC(=O)CNCC2CCCCC2)cc1S(=O)(=O)N(C)C,-18%,-11%,-29%,?,22µM*,?
COc1cccc(CNc2ccc3c(c2)nc(C)n3C)c1OC,25%,10%,5%,-26%,-18%,35µM*
c1ccc(-c2csc(-c3ccccn3)n2)cc1,·,-8%,·,·,·,·
SMILES,HP1b chromo inh,12-LOX inh,Sfp inh,BAZ2B inh,JMJD2A Tudor,G9a block
CC(SC(c1ccccc1)c1ccccc1)C(=O)NC(C)(C)C (centres undefined),·,13%,·,·,·,·
Cc1cc(OCC(=O)N2CCN(c3cccc(Cl)c3)CC2)c2c(C)c(C)c(=O)oc2c1,52%,17%,40µM*,-11%[57.1 µM],-22%,4%
CCOc1ccc2c(c1)cc(C(=O)N1CCCCC1)n2C,·,-29%,·,·,·,·
CCNC(=O)CSc1nnc(-c2ccccc2)n1-c1ccc(OCC)cc1,26%,27%,-4%,?,-1%,50µM*
CN(C)CCCNC(=O)/C(=N\O)c1ccccc1,50%,-15%,20%,-22%,-3%[57.1 µM],56µM*
CC1(C)C(=O)Nc2ccc(S(=O)(=O)N3CCC(c4noc(-c5cccnc5)n4)C3)cc21 (centres undefined),·,53%,·,·,·,·
